Shown are actives, neighbours in structure and some others; about 2% of the full set was active somewhere.
Fh CTSL1 inh – cathepsin L1 inhibition, PFM18AAP counter-screen; recombinant F. hepatica cathepsin L1, Z-Leu-Arg-MCA fluorescence; inhibition, % at 5.96 µM; hit rate 0.49% among 300,000;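 active = inhibition above the mean of all tested compounds plus 3 SD, set per screening campaign, cut at about 17% in these data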;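 also: 0% = plate median of test compound wells and 100% = 1 µM Z-Phe-Ala-diazomethylketone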
A3A deaminase – human APOBEC3A DNA deaminase inhibition; recombinant A3A, FAM/TAMRA ssDNA deamination fluorescence; inhibition, % at 20 µM; hit rate 0.41% among 330,000;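 active = at least 40% inhibition at 20 µM here, with at most 30% in a related deaminase screen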;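 also: plate controls were A3A with DMSO for no effect and wells lacking A3A enzyme for full effect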
APOBEC3G inh – blocks human APOBEC3G single-stranded DNA deamination; Q9HC16; recombinant A3G, ssDNA deamination FAM/TAMRA fluorescence; inhibition, % at 20 µM; hit rate 0.28% among 330,000; AID 493012;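 active = inhibition of at least 40% at 20 µM, with no more than 30% in the related APOBEC3A deaminase screen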;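 also: plate controls were DMSO wells with A3G for no effect and wells lacking A3G enzyme for full effect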
HGIII-sPLA2 inh – Blocks human group III sPLA2 activity. hit rate 0.56% among 370,000. Q9NZ20. QFRET BODIPY PC-A2 liposome hydrolysis, fluorescence. inhibition, % at 12.2 µM;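 active = inhibition above mean plus 3 SD of compounds lying within the high and low control bounds, cut at about 19% in these data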;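 also: 0% = median of test compound wells and 100% = no enzyme DMSO wells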
Target sequence (Q9NZ20 whole entry, looked up): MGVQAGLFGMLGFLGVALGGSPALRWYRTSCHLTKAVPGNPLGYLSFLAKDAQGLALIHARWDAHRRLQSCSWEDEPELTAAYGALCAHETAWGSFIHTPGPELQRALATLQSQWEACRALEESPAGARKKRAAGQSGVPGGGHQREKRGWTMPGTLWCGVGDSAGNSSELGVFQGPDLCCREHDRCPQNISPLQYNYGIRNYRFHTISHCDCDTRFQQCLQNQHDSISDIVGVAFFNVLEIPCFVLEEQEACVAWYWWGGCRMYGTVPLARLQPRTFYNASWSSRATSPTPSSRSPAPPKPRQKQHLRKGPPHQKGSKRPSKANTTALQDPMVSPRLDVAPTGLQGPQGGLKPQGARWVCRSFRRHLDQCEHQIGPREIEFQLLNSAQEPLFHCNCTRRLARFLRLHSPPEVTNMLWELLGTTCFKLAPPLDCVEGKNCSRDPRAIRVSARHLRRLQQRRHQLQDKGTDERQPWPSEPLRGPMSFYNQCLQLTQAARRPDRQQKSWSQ
NALP1 yeast inh – inhibitors of NALP1 inflammasome in yeast | S. cerevisiae NALP1/ASC/caspase-1 growth, X-gal OD620, 72 h | inhibition, % at 10 µM | hit rate 0.61% among 280,000 | AID 2071; in the data active = inhibition mostly above about 24%, no sharp cut-off; inactive = mostly below about 32%
APOBEC3G confirm – confirmation of human APOBEC3G DNA deaminase inhibitors. shares compounds with APOBEC3G inh. recombinant A3G ssDNA deaminase, UDG/FAM-TAMRA fluorescence. inhibition, % at 20 µM. hit rate 72% among 890. AID 493152;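 active = inhibition reaching a set limit in any replicate at 20 µM, the limit being 80% of the first screen's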
UDG ctr A3G – inhibits E. coli UDG, flagging false APOBEC3G inhibitors | shares compounds with APOBEC3G inh | UDG counterscreen, FAM/TAMRA oligo fluorescence | inhibition, % at 20 µM | 710 tested, under 10 active | AID 504715;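 active = compounds giving 40% or more inhibition at 20 µM in any one of the three replicates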;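 also: plate controls were DMSO wells with UDG and oligo for no effect and DMSO wells lacking both for full effect; inhibitors lower the FAM signal released by uracil excision and alkaline cleavage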
Numbers without * were called inactive; · = no result shown; + = active, no number.

SMILES	Fh CTSL1 inh	A3A deaminase	APOBEC3G inh	HGIII-sPLA2 inh	NALP1 yeast inh	APOBEC3G confirm	UDG ctr A3G
CCN(CC)C(=O)CSc1nc2c(sc(=S)n2-c2ccccc2)c(=O)n1-c1ccc(OC)cc1OC	3	1	53*	7	-27	56*	-4
CCOC(=O)c1ccc(S(=O)(=O)Nc2cc(S(=O)(=O)N3CCOCC3)ccc2O)cc1	·	1	52*	-10	·	27*	-4
Cc1ccc(NC(=O)CSc2nnc([C@H](C)NC(=O)OC(C)(C)C)o2)c(C)c1	4	1	-9	0	10	·	·
Cc1cc(-c2nsc(=O)o2)c(S(C)(=O)=O)s1	2	3	66*	5	-28	69*	·
CCN(CC)c1ccc(NC(=O)COc2ccccc2C)cc1S(=O)(=O)Nc1ccccc1OC	3	4	50*	-15	18	61*	3
COc1cccc(C(=O)NCc2n[nH]c(=S)n2-c2cccc(C)c2)c1	14	0	47*	4	-4	61*	-3
Nc1ccc2nc(-c3cccc(-c4nc5ccc(N)cc5[nH]4)n3)[nH]c2c1	9	10	44*	-4	-11	29*	1
COc1ccc(/C=N/NC(=O)c2ccccc2)cc1CN1CCN(c2ccc(F)cc2)CC1	-1	-3	-5	-7	13	·	·
CC(=O)NCCC(=O)Nc1nc(-c2c[nH]c3ccccc23)cs1	·	-4	79*	-3	14	-5	1
COCCCNC(=O)C[C@H]1C[C@@]2(C(=O)OC)C(=C[C@H](C3CCCC3)O[C@@H]2C)N(CCC2=CCCCC2)C1=O	·	·	·	0	·	·	·
NNc1cc(C(=O)O)ccc1Cl	-3	-3	40*	1	-6	20	-2
CCCc1c(C(=O)N/N=C/c2ccc(OC)c(OCc3ccccc3)c2)nnn1-c1nonc1N	1	-5	-5	-2	15	·	·
O=C1c2c(O)cccc2Cc2cccc(O)c21	3	11	67*	-2	·	78*	-5
Cc1ccc(C)c(C(=O)CSc2nnnn2C(C)C)c1	0	-3	-2	-30	34	·	·
S=c1[nH]nc(-c2ccccn2)n1/N=C/c1ccc(Cl)cc1	-2	-6	50*	12	-1	82*	-4
O=c1c2c3c(sc2n2c(=S)[nH]nc2n1-c1ccccc1)CCC3	-1	-11	53*	14	·	84*	-6
S=C(Nc1ccc(Nc2ccccc2)cc1)NN1CCOCC1	12	-5	-3	14	-6	·	·
COC(=O)Nc1ccc(S(=O)(=O)N2CCCCC2C(=O)NCc2ccco2)cc1 (centres undefined)	0	1	63*	-5	17	2	·
O=C(NNC(=S)NC(=O)c1ccccc1[N+](=O)[O-])c1ccc(Cl)cc1Cl	-2	-1	-4	14	14	·	·
O=S(=O)(Nc1ccc(Cl)cc1)c1ccc(N2CCOCC2)c(NC(=S)NC2CC2)c1	2	1	46*	4	20	32*	2
CSc1ccc(C=Nn2c(-c3cc(C)[nH]n3)n[nH]c2=S)cc1	·	·	·	6	·	·	·
CC(C)(C)c1ccc(-c2nnc(SCC(=O)Nc3ccc4cn[nH]c4c3)n2-c2ccc(Cl)cc2)cc1	·	·	·	7	·	·	·
COc1ccc(S(=O)(=O)Nc2nnc(C(C)(C)C)s2)cc1	1	5	50*	-5	-6	20*	2
O=C(Nc1cccc(N2C(=O)C=CC2=O)c1)c1cccs1	6	24	55*	-3	·	58*	·
CC(C)n1cc(CN2CCC(n3nccc3NC(=O)CCCc3ccccc3)CC2)cn1	·	1	-2	-2	-3	·	·
SMILES	Fh CTSL1 inh	A3A deaminase	APOBEC3G inh	HGIII-sPLA2 inh	NALP1 yeast inh	APOBEC3G confirm	UDG ctr A3G
COC(=O)c1cc2c(C(F)(F)F)nn(C)c2s1	-2	-2	-3	4	7	·	·
O=C(Nc1ccc(F)cc1)OCCN1C(=O)CCC12CCC(c1ccc(Cl)cc1)CC2 (centres undefined)	·	·	·	5	·	·	·
Nc1nc2c(s1)COc1ccccc1-2	-3	-2	-3	7	-3	·	·
S=c1nc(C2CCCCC2)[nH][nH]1	2	1	43*	·	17	87*	-5
CCc1ccc(-c2cn3c(n2)SCC3)cc1	2	1	0	-2	6	·	·
O=C1c2ccccc2-c2ccc(P(=O)(O)O)cc21	·	·	·	3	·	·	·
S=c1[nH]nc(-c2ccco2)n1Cc1ccccc1	-3	-1	51*	17	-7	73*	-3
COc1ccccc1C(=O)NC1CCCCN(Cc2cccc(Cl)c2)C1=O (centres undefined)	·	·	·	-9	·	·	·
COc1ccccc1NS(=O)(=O)c1cc(NC(=O)c2cccs2)ccc1N1CCCC1	-2	3	40*	-24	-14	63*	-2
CC(=O)Nc1nc(-c2cccc3ccccc23)cs1	4	-8	-6	-6	23	·	·
CCOC(=O)N1CCN(S(=O)(=O)c2ccc(C(=O)NNc3nc4cc(C)cc(C)c4s3)cc2)CC1	1	-1	-1	·	28	·	·
COC(=O)[C@H](CCSC)NC(=O)c1cc2c(cn1)[nH]c1ccccc12	-3	16	57*	2	-25	56*	-1
Cc1cc(C)c2[nH]c(=S)cc(C)c2c1	2	-4	73*	4	8	+	-2
Nc1cc(=O)[nH]c(SCC(=O)Nc2cc(Cl)cc(Cl)c2)n1	3	-1	-8	-6	-7	·	·
CC(=O)c1cc(-c2ccccc2)n(CC(=O)NCc2ccccc2)c1C	·	·	·	-6	·	·	·
O=C(c1cc(Cl)cc(Cl)c1)N1CC[C@H]2[C@H](CCCN2Cc2ccc(F)cc2)C1	·	·	·	-2	·	·	·
CCOC(=O)[C@]12CCCCC/C=C\1N(Cc1ccc(OC)cc1)C(=O)[C@H]2CC(=O)N1CCN(C(=O)C2CC2)CC1	·	·	·	7	·	·	·
Cc1cccc2cc(COC(=O)c3ccccn3)c(=O)[nH]c12	0	-15	40*	8	8	-1	-3
Cc1nc(-c2ccccc2)sc1-c1n[nH]c(=S)n1C	4	-6	43*	14	-8	76*	-3
CCOC(=O)c1[nH]cc(-c2ccccc2)c1N1CCOCC1	-3	1	62*	6	7	41*	-4
Cc1cc(Cl)ccc1OCC(=O)N/N=C/c1ccc[nH]1	·	·	·	-1	·	·	·
Cc1ccc(NNS(=O)(=O)c2ccc(C)cc2)cc1	-2	-2	69*	11	8	65*	-3
COC(=O)c1sc(NC(=O)c2ccco2)nc1C	1	-4	-10	-5	9	·	·
COCCN(C(=O)COC(=O)C(c1ccccc1)c1ccccc1)c1c(N)n(Cc2ccccc2)c(=O)[nH]c1=O	0	-1	-10	-19	·	·	·
CCCn1c(=O)c2ccccc2n2c(=S)[nH]nc12	1	-9	53*	10	2	69*	2
O=C(NNc1ccc(O)cc1)c1ccc(Br)cc1	-1	-3	53*	3	23	19	-2
Cc1ccccc1NC(=O)c1cccc2c1-c1ccccc1C2=O	·	·	·	1	·	·	·
Cc1c(NC(=O)c2ccc(N3CCCC3)c([N+](=O)[O-])c2)cccc1-c1nc2ccccc2s1	1	4	2	1	23	·	·

Screening results deposited in PubChem BioAssay by several laboratories.
